Shown are actives, neighbours in structure and some others; about 4.3% of the full set was active somewhere.
D3 ag: activates the human D3 dopamine receptor; AID 652048; actives 0.58% (n = 410,000); max activation, %; P35462; D3R DiscoveRx beta-arrestin cells, luminescence, 90 min; in the data active = max activation above about 30%; note: 0% is about no effect
Target sequence (P35462 whole entry, looked up): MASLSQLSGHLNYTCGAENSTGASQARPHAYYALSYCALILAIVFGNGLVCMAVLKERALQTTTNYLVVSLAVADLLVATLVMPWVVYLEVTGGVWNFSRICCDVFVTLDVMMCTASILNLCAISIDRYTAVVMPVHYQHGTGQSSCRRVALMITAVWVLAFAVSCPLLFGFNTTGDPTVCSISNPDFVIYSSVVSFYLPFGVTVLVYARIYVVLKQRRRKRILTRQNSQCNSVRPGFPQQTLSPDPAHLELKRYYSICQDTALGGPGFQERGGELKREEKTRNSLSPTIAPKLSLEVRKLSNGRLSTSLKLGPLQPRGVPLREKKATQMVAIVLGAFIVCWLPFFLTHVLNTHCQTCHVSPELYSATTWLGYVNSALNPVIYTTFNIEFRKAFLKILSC
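Agonist mode: compounds and dopamine controls were applied to plated cells for 90 min at 37 degrees C after an overnight attachment at 1500 cells/well. Luminescent read-out followed 30 - 60 minutes at room temperature with DiscoveRx detection reagent.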
D3 antag: D3 dopamine receptor (human) antagonism | P35462 | D3R cells, DiscoveRx beta-arrestin luminescence, antagonist mode; active compounds read low | max response, negative = inhibition, % | actives 2.5% (n = 360,000) | AID 652054; in the data active = max response below about -50%; inconclusive = no clear call, values can overlap the other calls; note: % is set by controls: 0 for no effect and ±100 for the full control effect
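Cells plated overnight at 1500 cells/well, then exposed to library compounds with dopamine controls for 90 minutes at 37 degrees C. DiscoveRx reagent added for 30–60 minutes at room temperature; luminescence read, quantitative HTS format.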
GLP-1R agonist: GLP-1 receptor (human) agonism; P43220; HEK293 GLP-1R CRE-luciferase, luminescence, 4-6 h; cells express a hypersensitive GLP-1R form; Potency, µM (doses to about 45.6 µM), for inactives: at the highest dose activation, actives largely listed as activators; actives 0.007% (n = 380,000); AID 624172; note: potency is the fitted concentration of half-maximal effect; % of control where 0% means no effect
GLP-1R inv ag: GLP-1 receptor (human) inverse agonism. HEK293 GLP-1R CRE-luciferase, luminescence, 24 h; GLP-1R form is constitutively active. Potency, µM (doses to about 38.3 µM), for the others: top-dose activity change, negative = inhibition, hits mostly inhibitors. actives 1.6% (n = 410,000). AID 624417; note: potency is the fitted concentration of half-maximal effect; % is set by controls: 0 for no effect and ±100 for the full control effect; nearly all actives have a fitted effect of over 55% in size
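Cells are plated, allowed 12 hours at 37 deg C, then treated with compounds for 24 hr before luciferase detection reagent is added and luminescence is read after 12 min at room temperature. The HEK293 line carries constitutively active GLP-1R with a cAMP-responsive reporter.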
Starred values were filed as active, the others as inactive; ? = inconclusive; . = not tested or not shown; [ ] = dose if it differs, or a comment. Unless noted, calls come from the whole dose curve; as a rule, active = well fitted curve in the direction sought with a large enough effect; inconclusive = small, poorly fitted or top-dose-only effect, or another doubt; inactive = no such curve, though single readings can be large; an effect the other way counts as inactive or inconclusive.

SMILES	D3 ag	D3 antag	GLP-1R agonist	GLP-1R inv ag
CCCc1cc(C(=O)Nc2ccc(C(=O)c3ccc(C)cc3)cc2)n(C)n1	0.5	47.1	-3.1%	5.62µM*
COc1ccc(C(=O)NCCNC(C)=O)cc1S(=O)(=O)NCc1ccc(Cl)cc1	0.6	?	-1.8%	1.8%
c1ccc(-c2cc3nc(NCC4CC4)nc(NCC4CCCCC4)c3s2)cc1	-0.9	0.0	-4.7%	2µM*
Cc1cc(N2CCN(C)CC2)nc2ccc(NC(=S)NCCN3CCc4ccccc4C3)cc12	-20.2	-75.7*	21.3%	?
O=C(N/N=C/c1cccc(Oc2ccccc2)c1)c1cccc(Br)c1	-1.8	-3.9	-4.6%	8.91µM*
CCN(CC)c1ccc(NC(=O)C2CC3CCC2C3)cc1 (stereo not given)	-13.0	?	0.2%	7.94µM*
N/C(Cc1ccccc1)=N\OC(=O)c1cccc2ccccc12	0.3	6.5	?	12.6µM*
CC(CCc1ccccc1)NC(=O)CN(C)Cc1ccc(F)cc1 (stereo not given)	-12.5	-5.1	20.3%	?
CCc1cccc(NC(=O)Cn2c(=O)n(CC3CCC(C(=O)NC)CC3)c(=O)c3sccc32)c1 (stereo not given)	6.8	.	.	10.5%
Cc1c(C(=O)O)c(O)cc2c1C(=O)c1c(O)c([C@@H]3O[C@H](CO)[C@@H](O)[C@H](O)[C@H]3O)c(O)c(O)c1C2=O	-12.8	-83.8*	-3.9%	2.0%
CCn1cc([N+](=O)[O-])c(C(=O)N2CCN(C(=O)c3ccco3)CC2)n1	1.3	11.9	1.5%	24.8%
CN1C(CC(=O)c2ccccc2)CCCC1CC(O)c1ccccc1 (stereo not given)	-45.9	-80.5*	6.7%	-29.0%
[O-][N+]1=c2ccc(Nc3ccccc3)cc2=NC12CCCCC2	-3.3	?	-8.7%	?
COc1cc(NC(=O)CN2C(=O)NC3(CCOc4ccccc43)C2=O)cc(OC)c1 (stereo not given)	1.4	-5.8	6.7%	-24.2%
Cc1oc(=O)c(NC(=O)c2ccc(Cl)cc2)cc1C(=O)c1ccccc1	-7.5	-80.0*	-2.6%	0.0%
CCC1C(=O)N(c2nc(C)cc(C)n2)N=C1C (stereo not given)	9.6	5.8	-5.6%	-16.2%
CCCCC(=O)Nc1cccc(NC(=O)c2ccccc2Br)c1	1.4	-61.1*	-10.7%	0.0%
CC(=O)N(/N=C1\Sc2ccccc2C1=O)c1ccccc1C	7.5	-4.2	14.3%	0.0%
CNc1ccccc1C(C)(C)c1cc(C)[nH]n1	-5.4	2.8	-7.3%	?
O=c1cc(CN2CCOCC2)c2ccccc2o1	42.8*	21.1	-3.4%	21.8%
Cc1c(NC(=O)CN2CCN(C(c3ccccc3)c3ccccc3)CC2)c(=O)n(-c2ccccc2)n1C	0.7	9.7	-8.8%	-4.2%
O=C(NCCCN=C1NS(=O)(=O)c2ccccc21)c1ccc(F)cc1	-9.8	1.1	0.0%	12.0%
COc1ccccc1CN(C)C(=O)C(c1ccccc1)c1ccccc1	-13.3	-15.3	2.6%	12.6µM*
CCN(CC)CC#CC(OC)(c1ccccc1)c1ccccc1	-28.8	?	-1.1%	5.01µM*
CC(C)C[C@@H](COCc1cccc(Cl)c1)N1CCN(C(=O)c2cccc(C(F)(F)F)c2)CCC1=O	-1.4	1.5	10.1%	?
SMILES	D3 ag	D3 antag	GLP-1R agonist	GLP-1R inv ag
Cn1cc(S(=O)(=O)N2CCOCC2)cc1C(=O)Nc1cccc(C#N)c1	2.0	.	1.3%	1.9%
C=CCc1ccc(OCCCOc2ccc(C(=O)O)cc2)c(OC)c1	0.2	-9.0	0.4%	5.2%[7.66 µM]
O=C(c1cc2sccc2n1Cc1ccccc1)N1CCc2ccccc21	-21.3	?	-13.1%	?
N#CCc1ccc(OCCCN2CCC(C(O)(c3ccccc3)c3ccccc3)CC2)cc1	-18.0	-68.2*	0.2%	?
Cc1nnc(N=c2ssnc2Cl)o1	-86.1	-82.5*	2.0%	9.7%
Cc1cc(OCC(O)CN2CCc3ccccc3C2)cc(C(C)C)c1 (stereo not given)	-0.3	-68.1*	8.1%	?
OCCN1CCN(C2Cc3cc(Cl)ccc3Sc3ccc(Cl)cc32)CC1 (stereo not given) (tested in a mixture with another compound)	6.0	-71.9*	7.6%	?
CCc1ccccc1N(CC)C(=O)c1cc2c(s1)-c1ccccc1OC2	-2.6	.	-1.3%	10µM*
